From PubChem BioAssay (Tox21)
Records with an inconclusive call do not appear. A structure can be active in one record and inactive in another. Activity calls are given as the source filed them. Unless noted, calls follow the shape of the full dose curve.

Tests used:
[1] = biological target: Gonadotropin-releasing hormone receptor (Homo sapiens) (UniProt P30968); test: Human gonadotropin-releasing hormone receptor (GnRHR) small molecule agonists, calcium flux assay in GnRHR-HEK293 cells (AID 1920063); also: nearly all actives have a fitted effect of over 35% in size
Gonadotropin-releasing hormone receptor (Homo sapiens), sequence (P30968 whole entry, looked up): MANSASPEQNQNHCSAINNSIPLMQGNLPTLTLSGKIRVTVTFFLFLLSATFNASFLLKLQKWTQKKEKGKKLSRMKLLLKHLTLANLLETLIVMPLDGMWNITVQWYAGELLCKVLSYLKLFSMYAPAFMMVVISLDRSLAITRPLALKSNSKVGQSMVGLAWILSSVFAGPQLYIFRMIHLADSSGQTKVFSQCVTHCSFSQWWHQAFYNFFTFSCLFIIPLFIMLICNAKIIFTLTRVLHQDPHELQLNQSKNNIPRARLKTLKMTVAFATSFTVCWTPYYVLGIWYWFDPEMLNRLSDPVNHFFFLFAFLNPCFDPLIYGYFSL
Method in brief: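 GnRHR-HEK293, 1500 cells/well, 18 h 37 C/5% CO2; Ca dye 1 h 37 C; cpd pinned (DMSO), agonist mode; kinetic FL 480/540, 3 min, 1 s reads; 15 conc, n=3.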

[2] = biological target: KiSS-1 receptor (Homo sapiens) (UniProt Q969F8); test: Human kisspeptin (KISS1R) small molecule agonists, calcium flux assay in KISS1R-HEK293 cells (AID 1920064; active = well fitted activation curve with a large enough effect in the repeat runs)
KiSS-1 receptor (Homo sapiens), sequence (Q969F8 whole entry, looked up): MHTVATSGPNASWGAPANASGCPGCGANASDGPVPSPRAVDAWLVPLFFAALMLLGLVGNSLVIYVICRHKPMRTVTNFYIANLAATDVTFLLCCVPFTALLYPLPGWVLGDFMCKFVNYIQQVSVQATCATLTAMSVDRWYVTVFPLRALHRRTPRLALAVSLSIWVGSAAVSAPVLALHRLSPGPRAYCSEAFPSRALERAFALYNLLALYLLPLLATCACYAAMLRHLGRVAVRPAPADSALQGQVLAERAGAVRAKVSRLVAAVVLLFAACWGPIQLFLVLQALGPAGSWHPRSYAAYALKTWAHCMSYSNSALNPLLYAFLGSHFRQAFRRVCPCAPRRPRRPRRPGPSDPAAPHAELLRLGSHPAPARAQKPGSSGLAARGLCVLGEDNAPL
Method in brief: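 Stable human KISS1R HEK293 line; 18 h plating, 37 C/5% CO2; calcium dye 1 h 37 C; compound pin transfer; kinetic fluorescence Ex/Em 480/540, 3 min.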

[3] = G protein-coupled receptor (GPCR) small molecule agonists, calcium flux assay: HEK293 wild type cell line counter screen (AID 1920065)
Method in brief: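 Kinetic fluorescence at Ex/Em 480/540, recorded every second over 3 min, served as the read-out after compound addition. Each compound was tested at 15 concentrations in triplicate on cells pre-loaded with calcium dye for 1 h.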

[4] = p53 small molecule agonists, cell-based qHTS assay with human liver microsomes (AID 1963577);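 also: p53 response element beta-lactamase reporter cells with liver microsomes plus NADPH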
Method in brief: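 16 h, 37 C exposure of p53RE-bla cells to compounds with human liver microsomes and NADPH (0.5 mg/mL final each); detection via LiveBLAzer mixture, 2 h dark at room temperature.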

[5] = p53 small molecule agonists, cell-based qHTS assay with rat liver microsomes (AID 1963578)
Method in brief: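 With rat liver microsomes and NADPH present (0.5 mg/mL final each), p53RE-bla cells are treated with compound for 16 h at 37 C. LiveBLAzer detection mixture is then applied for 2 h at room temperature in the dark.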

[6] = p53 small molecule agonists, cell-based qHTS assay with human liver microsomes: qHTS cell viability counter screen (AID 1963579); also: nearly all actives have a fitted effect of over 45% in size
Method in brief: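 In this multiplexed counter screen, the reporter plates were subsequently treated with CellTiter-Glo so that cell viability, reflected by luminescence, could be recorded for p53RE-bla cells dosed 16 h with compounds under microsomal activation (HLM and NADPH).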

[7] = p53 small molecule agonists, cell-based qHTS assay with rat liver microsomes: qHTS cell viability counter screen (AID 1963580); also: nearly all actives have a fitted effect of over 45% in size
Method in brief: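 Viability is assessed in parallel with the p53 reporter read: HCT-116 p53RE-bla cells receive compounds plus rat microsomes and NADPH (0.5 mg/mL final apiece), incubate 16 h at 37 C, and then CellTiter-Glo luminescence is recorded.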

[8] = p53 small molecule agonists, cell-based qHTS assay: qHTS cell viability counter screen (AID 1963581); also: nearly all actives have a fitted effect of over 45% in size
Method in brief: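 HCT-116 p53RE-bla cells, 4,000/well, plated 5 h before compound pin transfer; 16 h at 37 C; bla substrate 2 h RT; then CellTiter-Glo, 30 min RT, luminescence.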

[9] = p53 small molecule agonists, cell-based qHTS assay (AID 1963582; active = well fitted activation curve with a large enough effect in the signal ratio in the repeat runs, not every such curve was filed as active; the % refers to the signal ratio)
Method in brief: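 Reporter line: p53RE-bla. Pre-incubation 5 h, 37 C, 5% CO2; compound (DMSO, pin tool) 16 h, 37 C; B/G FRET substrate 2 h RT; fluorescence intensity read.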

[10] = biological target: 5-hydroxytryptamine receptor 2A (Homo sapiens) (UniProt P28223); test: 5-hydroxytryptamine receptor 2A (HTR2A) small molecule antagonists, cell-based qHTS assay (AID 1963586); also: nearly all actives have a fitted effect of over 45% in size
5-hydroxytryptamine receptor 2A (Homo sapiens), sequence (P28223 whole entry, looked up): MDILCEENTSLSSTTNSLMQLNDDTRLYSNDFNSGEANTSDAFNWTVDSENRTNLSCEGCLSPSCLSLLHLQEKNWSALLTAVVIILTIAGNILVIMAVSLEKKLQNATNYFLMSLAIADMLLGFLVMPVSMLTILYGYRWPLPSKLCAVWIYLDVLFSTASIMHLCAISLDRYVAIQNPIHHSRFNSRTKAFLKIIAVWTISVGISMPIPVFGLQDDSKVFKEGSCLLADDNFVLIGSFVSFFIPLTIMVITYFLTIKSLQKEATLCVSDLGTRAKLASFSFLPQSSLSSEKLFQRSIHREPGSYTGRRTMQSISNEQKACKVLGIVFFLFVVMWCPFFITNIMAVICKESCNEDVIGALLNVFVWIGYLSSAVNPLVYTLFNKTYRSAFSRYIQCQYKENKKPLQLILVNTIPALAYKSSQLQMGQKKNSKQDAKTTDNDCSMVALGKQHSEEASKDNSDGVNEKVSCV
Method in brief: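 Antagonist-mode intracellular calcium assay: DOI (4 nM) added after 5 min compound pre-incubation at room temperature to dye-loaded HTR2A-CHO cells. Fluorescence followed for 3 min, sampled every second.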

[11] = biological target: 5-hydroxytryptamine receptor 2A (Homo sapiens) (UniProt P28223); test: 5-hydroxytryptamine receptor 2A (HTR2A) small molecule agonists, cell-based qHTS assay (AID 1963587); also: nearly all actives have a fitted effect of over 30% in size
Method in brief: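 CHO cells stably expressing human HTR2A, plated 18 h, loaded with calcium dye 1 h at 37 C. Agonist mode: compounds added and intracellular calcium fluorescence recorded kinetically for 2 min at 1 sec intervals.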

[12] = biological target: Muscarinic acetylcholine receptor M1 (Homo sapiens) (UniProt P11229); test: Cholinergic receptor muscarinic 1 (CHRM1) small molecule antagonists, cell-based qHTS assay (AID 1963588); also: nearly all actives have a fitted effect of over 40% in size
Muscarinic acetylcholine receptor M1 (Homo sapiens), sequence (P11229 whole entry, looked up): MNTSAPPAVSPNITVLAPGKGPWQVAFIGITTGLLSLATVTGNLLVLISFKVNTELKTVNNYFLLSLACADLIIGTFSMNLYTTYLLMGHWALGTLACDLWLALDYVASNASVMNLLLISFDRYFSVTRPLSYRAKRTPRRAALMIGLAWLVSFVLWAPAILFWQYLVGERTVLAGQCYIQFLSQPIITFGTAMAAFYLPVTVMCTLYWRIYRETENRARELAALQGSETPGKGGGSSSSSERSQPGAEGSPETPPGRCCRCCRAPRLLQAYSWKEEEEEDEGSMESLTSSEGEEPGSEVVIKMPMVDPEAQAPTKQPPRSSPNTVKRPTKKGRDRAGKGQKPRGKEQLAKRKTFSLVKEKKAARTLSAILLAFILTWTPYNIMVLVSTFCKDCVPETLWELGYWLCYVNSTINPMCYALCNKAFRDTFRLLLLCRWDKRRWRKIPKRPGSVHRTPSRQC
Method in brief: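 CHRM1-CHO calcium-flux assay, antagonist mode. Cells were seeded 18 h, dye-loaded 1 h at 37 C and given compound for 5 min at RT, then acetylcholine was added at 50nM. FDSS fluorescence was read 3 min; 15 concentrations, three runs.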

[13] = biological target: Muscarinic acetylcholine receptor M1 (Homo sapiens) (UniProt P11229); test: Cholinergic receptor muscarinic 1 (CHRM1) small molecule agonists, cell-based qHTS assay (AID 1963589); also: nearly all actives have a fitted effect of over 35% in size
Method in brief: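 Human M1 in stable CHO line; 18 h plating, 1 h dye load 37 C; cpd added (agonist mode); Ca2+ fluorescence kinetic read, 1 s intervals; 15 conc, 3 runs.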

[14] = cAMP Responsive Elements (CRE) small molecule agonists, cell-based qHTS assay (AID 1963590)
Method in brief: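 HEK 293T CRE-bla, 2,000 cells/well, 18 h preincubation 37 C/5% CO2; cpds (DMSO) pinned, 3 h; LiveBLAzer B/G FRET substrate, 2 h RT.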

[15] = cAMP Responsive Elements (CRE) small molecule antagonists, cell-based qHTS assay (AID 1963591; active = well fitted inhibition curve with a large enough effect in the signal ratio in the repeat runs, not every such curve was filed as active; the % refers to the signal ratio)
Method in brief: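 Beta-lactamase reporter read by FRET substrate (LiveBLAzer B/G) after 2 h at room temperature. CRE-bla HEK293T cells had received compound plus 0.25 uM (final) NKH477 for 3 h at 37 °C.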

[16] = biological target: Beta-2 adrenergic receptor (Homo sapiens) (UniProt P07550); test: Adrenergic beta2 receptor (ADRB2) small molecule antagonists, cell-based qHTS assay (AID 1963592); also: nearly all actives have a fitted effect of over 50% in size; also: potency is read from the fitted curve at half-maximal effect
Beta-2 adrenergic receptor (Homo sapiens), sequence (P07550 whole entry, looked up): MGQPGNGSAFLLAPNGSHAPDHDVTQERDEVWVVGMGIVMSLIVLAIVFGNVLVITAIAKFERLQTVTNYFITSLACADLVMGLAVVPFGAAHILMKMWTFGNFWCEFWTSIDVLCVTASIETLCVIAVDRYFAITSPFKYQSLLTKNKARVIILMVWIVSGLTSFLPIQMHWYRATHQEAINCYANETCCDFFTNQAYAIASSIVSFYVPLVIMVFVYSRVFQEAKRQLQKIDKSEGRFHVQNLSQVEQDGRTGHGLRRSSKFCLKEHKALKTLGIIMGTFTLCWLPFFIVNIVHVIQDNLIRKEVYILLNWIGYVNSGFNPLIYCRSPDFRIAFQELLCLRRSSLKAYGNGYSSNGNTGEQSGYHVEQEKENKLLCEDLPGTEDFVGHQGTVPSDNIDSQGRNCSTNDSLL
Method in brief: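 Cells (CHO, stable ADRB2 overexpression) incubated 18-20hr at 37C; compounds added from DMSO; agonist mix (1nM isoproterenol, 100uM IBMX, 25uM Ro-20-1724) added; 0.5hr RT; d2-cAMP and anti-cAMP-cryptate added; 1hr RT; 665/615 nm read.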

[17] = biological target: Beta-2 adrenergic receptor (Homo sapiens) (UniProt P07550); test: Adrenergic beta2 receptor (ADRB2) small molecule agonists, cell-based qHTS assay (AID 1963593);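 also: CHO cells stably overexpressing human ADRB2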
Method in brief: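 CHO cells stably over-expressing ADRB2 were plated overnight at 37C, then dosed with compounds plus a stimulation mix containing 100uM IBMX and 25uM Ro-20-1724 for 0.5hr at room temperature. cAMP was measured by HTRF competition, 1hr.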

[18] = biological target: D(2) dopamine receptor (Homo sapiens) (UniProt P14416); test: Dopamine D2 receptor (DRD2) small molecule agonists, cell-based qHTS assay (AID 1963594); also: nearly all actives have a fitted effect of over 35% in size
D(2) dopamine receptor (Homo sapiens), sequence (P14416 whole entry, looked up): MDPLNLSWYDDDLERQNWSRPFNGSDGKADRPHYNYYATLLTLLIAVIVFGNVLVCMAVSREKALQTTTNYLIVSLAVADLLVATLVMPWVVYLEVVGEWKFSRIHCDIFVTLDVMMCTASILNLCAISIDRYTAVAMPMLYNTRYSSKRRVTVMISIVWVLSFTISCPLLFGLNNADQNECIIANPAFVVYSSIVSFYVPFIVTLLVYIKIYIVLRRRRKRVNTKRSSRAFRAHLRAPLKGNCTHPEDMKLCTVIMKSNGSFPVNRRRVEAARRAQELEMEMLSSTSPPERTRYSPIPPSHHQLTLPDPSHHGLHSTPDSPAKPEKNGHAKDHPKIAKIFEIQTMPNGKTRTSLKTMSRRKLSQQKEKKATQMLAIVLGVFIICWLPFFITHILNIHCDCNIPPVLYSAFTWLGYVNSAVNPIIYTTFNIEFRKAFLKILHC
Method in brief: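 HEK293 cells stably expressing human DRD2, pre-treated with PDE inhibitor Ro20-1724 (0.1 mM final) and compound 10 min at room temperature, then stimulated with NKH477 (200nM […]) for 30 min. cAMP read by HTRF (665/620 nm).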

[19] = biological target: D(2) dopamine receptor (Homo sapiens) (UniProt P14416); test: Dopamine D2 receptor (DRD2) small molecule antagonists, cell-based qHTS assay (AID 1963595; active = well fitted inhibition curve with a large enough effect in the signal ratio in the repeat runs, with a control signal flat; the % refers to the signal ratio)
Method in brief: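 DRD2-HEK293; 0.1 mM Ro20-1724; cpd 10 min RT; NKH477 200 nM + quinpirole 12 nM, 30 min RT; HTRF cAMP (cAMP-d2/anti-cAMP cryptate), 665/620 nm ratio after 1 h.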

[20] = Nuclear factor erythroid 2-related factor 2/antioxidant responsive element (Nrf2/ARE) small molecule agonists: luciferase reporter gene qHTS assay in human keratinocytes (AID 1919969); also: nearly all actives have a fitted effect of over 35% in size

Measured: Potency

CC(C)CC(C)(O)C#CC(C)(O)CC(C)C (stereo not given)
59.9 µM (active) and inactive: [16]
not listed: [20]
inactive: all other assays above

CC(C)CNCC(C)C
not listed: [2] | [17]
inactive: all other assays above

Nc1cc(C(Cl)=C(Cl)Cl)c(S(N)(=O)=O)cc1S(N)(=O)=O
not listed: [7] | [13] | [17]
inactive: all other assays above

CCOC(=O)[C@H](CCc1ccccc1)N[C@@H](C)C(=O)N1Cc2ccccc2C[C@H]1C(=O)O
not listed: [10] | [11] | [12] | [13] | [20]
inactive: all other assays above

O=C(O)[C@@H](O)[C@H](O)[C@H](O)[C@@H](O)C(=O)O
not listed: [3]
inactive: all other assays above

C#CC(O)CCC (stereo not given)
not listed: [1] | [5] | [13]
inactive: all other assays above
